# Source: the supplement of paper PMC8728848
# This is one part of a sample in which the strongest signals are shown more often than they occur.
# What was measured:
# Test in all cases: glycan array binding signal (z-score within array); higher = stronger binding
# Conditions in all cases: glycan notation: IUPAC condensed, linker removed
# [1] = target: Fuc(a1-2)Gal(b1-3)GalNAc(a1-3)[Fuc(a1-2)]Gal(b1-4)Glc
# Summary of the method: (§1)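 The binding signal is a Z-score computed within each array. Data were drawn from 3228 arrays in the Consortium for Functional Glycomics database, restricted to those with a known protein sequence. Scores were averaged over arrays of the same protein sequence at different concentrations or buffers, and over linkers, and negative values can be taken as non-binding.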
# [2] = target: Fuc(a1-2)Gal(b1-3)GlcNAc(b1-3)Gal(b1-4)Glc
# Summary of the method: as §1
# Fuc(a1-2)Gal(b1-4)Glc6S = target: Fuc(a1-2)Gal(b1-4)Glc6S
# Summary of the method: as §1
# [3] = target: Fuc(a1-2)[Gal(a1-3)]Gal(b1-4)[Fuc(a1-3)]GlcNAc
# Summary of the method: as §1
# [4] = target: Fuc(a1-2)[GalNAc(a1-3)]Gal
# Summary of the method: as §1
# [5] = target: Fuc(a1-2)[GalNAc(a1-3)]Gal(b1-4)GlcNAc(b1-3)Gal(b1-4)GlcNAc(b1-3)Gal(b1-4)GlcNAc
# Summary of the method: as §1
# [6] = target: Fuc(a1-3)[Gal(b1-4)]GlcNAc(b1-3)GalNAc
# Summary of the method: as §1
# [7] = target: Fuc(a1-3)[Gal3S(b1-4)]GlcNAc
# Summary of the method: as §1
# [8] = target: Gal(b1-3)GalNAc(a1-3)[Fuc(a1-2)]Gal(b1-4)Glc
# Summary of the method: as §1
# [9] = target: Gal(b1-3)GlcNAc(b1-6)Gal(b1-4)GlcNAc
# Summary of the method: as §1
# Gal(b1-4)GlcNAc = target: Gal(b1-4)GlcNAc
# Summary of the method: as §1
# [10] = target: Gal(b1-4)GlcNAc(b1-2)Man(a1-3)[Gal(b1-4)GlcNAc(b1-2)Man(a1-6)]Man(b1-4)GlcNAc(b1-4)GlcNAc
# Summary of the method: as §1
# [11] = target: Gal(b1-4)GlcNAc(b1-3)Gal(b1-3)GlcNAc
# Summary of the method: as §1
# [12] = target: Gal(b1-4)GlcNAc(b1-3)Gal(b1-4)[Fuc(a1-3)]GlcNAc(b1-3)Gal(b1-4)[Fuc(a1-3)]GlcNAc
# Summary of the method: as §1
# Gal6S(b1-4)GlcNAc6S = target: Gal6S(b1-4)GlcNAc6S
# Summary of the method: as §1
# GalNAc(b1-3)Gal = target: GalNAc(b1-3)Gal
# Summary of the method: as §1
# Glc(a1-4)Glc = target: Glc(a1-4)Glc
# Summary of the method: as §1
# GlcA(b1-3)GlcNAc = target: GlcA(b1-3)GlcNAc
# Summary of the method: as §1
# [13] = target: GlcNAc(b1-2)Man(a1-3)[GlcNAc(b1-2)Man(a1-6)]Man(b1-4)GlcNAc(b1-4)GlcNAc
# Summary of the method: as §1
# [14] = target: GlcNAc(b1-2)[GlcNAc(b1-4)]Man(a1-3)[GlcNAc(b1-2)Man(a1-6)]Man(b1-4)GlcNAc(b1-4)GlcNAc
# Summary of the method: as §1
# [15] = target: GlcNAc(b1-3)[GlcNAc(b1-4)][GlcNAc(b1-6)]GlcNAc
# Summary of the method: as §1
# [16] = target: GlcNAc(b1-3)[GlcNAc(b1-6)]Gal(b1-4)GlcNAc
# Summary of the method: as §1
# [17] = target: GlcNAc(b1-4)[GlcNAc(b1-6)]GalNAc
# Summary of the method: as §1
# [18] = target: Neu5Ac(a2-3)Gal(b1-3)GalNAc6S
# Summary of the method: as §1
# [19] = target: Neu5Ac(a2-3)Gal(b1-3)GlcNAc6S
# Summary of the method: as §1
# [20] = target: Neu5Ac(a2-3)Gal(b1-3)[Fuc(a1-4)]GlcNAc(b1-3)Gal(b1-3)[Fuc(a1-4)]GlcNAc
# Summary of the method: as §1
# [21] = target: Neu5Ac(a2-3)Gal(b1-3)[Neu5Ac(a2-6)]GalNAc
# Summary of the method: as §1
# [22] = target: Neu5Ac(a2-3)Gal(b1-4)GlcNAc(b1-3)Gal(b1-4)[Fuc(a1-3)]GlcNAc
# Summary of the method: as §1
# Neu5Ac(a2-6)Gal(b1-4)Glc = target: Neu5Ac(a2-6)Gal(b1-4)Glc
# Summary of the method: as §1
# [23] = target: Neu5Ac(a2-6)GlcNAc(b1-4)GlcNAc
# Summary of the method: as §1
binder,measurement,setting,value
SSL (Salmo salar) (protein) TGAKGAEEGVVPAETRNQCPTGWFQFGSRCFMFVETARSWPLAERHCVSLGANLASVHSSADDQFLQAIAGCKTGAFSTTWIGGFDAVQDRLWFWSDGSEFDYQNWAKGEPNNSGGREPCIVINWGDEYRWNDIKCGNSFPSVCSKRICEIQKN,glycan array binding signal (z-score),[1],-0.152
same,glycan array binding signal (z-score),[2],-0.096
same,glycan array binding signal (z-score),Fuc(a1-2)Gal(b1-4)Glc6S,-0.137
same,glycan array binding signal (z-score),[3],-0.154
same,glycan array binding signal (z-score),[4],-0.165
same,glycan array binding signal (z-score),[5],-0.178
same,glycan array binding signal (z-score),[6],-0.124
same,glycan array binding signal (z-score),[7],-0.17
same,glycan array binding signal (z-score),[8],-0.165
same,glycan array binding signal (z-score),[9],-0.163
same,glycan array binding signal (z-score),Gal(b1-4)GlcNAc,-0.154
same,glycan array binding signal (z-score),[10],-0.167
same,glycan array binding signal (z-score),[11],-0.174
same,glycan array binding signal (z-score),[12],-0.175
same,glycan array binding signal (z-score),Gal6S(b1-4)GlcNAc6S,-0.162
same,glycan array binding signal (z-score),GalNAc(b1-3)Gal,-0.143
same,glycan array binding signal (z-score),Glc(a1-4)Glc,2.63
same,glycan array binding signal (z-score),GlcA(b1-3)GlcNAc,4.35
same,glycan array binding signal (z-score),[13],3.12
same,glycan array binding signal (z-score),[14],6.65
same,glycan array binding signal (z-score),[15],11.7
same,glycan array binding signal (z-score),[16],6.68
same,glycan array binding signal (z-score),[17],8.49
same,glycan array binding signal (z-score),[18],-0.18
same,glycan array binding signal (z-score),[19],-0.167
same,glycan array binding signal (z-score),[20],-0.086
same,glycan array binding signal (z-score),[21],-0.153
same,glycan array binding signal (z-score),[22],-0.179
same,glycan array binding signal (z-score),Neu5Ac(a2-6)Gal(b1-4)Glc,-0.158
same,glycan array binding signal (z-score),[23],0.202
